Test results published in the supplement of paper PMC9433436.
± gives the standard deviation of the averaged measurements. The full ranking holds about 4,100 sequences; the median of “relative kcat/Km (krel) vs genomic leader AAAGAU” is about 1.7, and the highest 2% start at about 6.5. Shown is part of a subset that was picked to be rich in the highest values.

Biological target: T1, E. coli RNase P holoenzyme (M1 P RNA + rnpA protein) (UniProt P0A7Y8)
T1 sequence: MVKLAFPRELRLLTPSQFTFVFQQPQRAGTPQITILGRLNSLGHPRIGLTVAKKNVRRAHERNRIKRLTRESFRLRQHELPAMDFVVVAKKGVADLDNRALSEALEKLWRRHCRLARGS
Assay: relative kcat/Km (krel) vs genomic leader AAAGAU (relative (reference leader = 1)); higher = faster RNase P cleavage
Description: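 HTS-Kin: a pool of ptRNA-Met (21C construct) with all 4096 combinations of 5' leader nucleotides N(-6) to N(-1) was processed in vitro by E. coli RNase P (P RNA + rnpA/C5 protein) under multiple-turnover conditions at 37 C, pH 8, 17.5 mM MgCl2. Residual substrate was Illumina-sequenced at several fractions reacted, and relative kcat/Km (krel) was computed by internal competition kinetics, calibrated to the genomic leader (AAAGAU = 1). The listed hexamer is the varied N(-6)..N(-1) leader (DNA letters), and it sits between a fixed 5' stem-loop flank (GCAUGCACGAAAGUGCGUGCUAUGAA) and the mature tRNA-Met starting GGCUACGUAGCUCAGUUGG. Two technical replicates are averaged.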

[1] = fraction of substrate reacted: ~9-10% (9.79% repeat 1, 9.1% repeat 2)
[2] = fraction of substrate reacted: ~13-16% (15.68% repeat 1, 13.17% repeat 2)
[3] = fraction of substrate reacted: ~26-29% (28.66% repeat 1, 26.4% repeat 2)

Sequence | relative kcat/Km [1] | relative kcat/Km [2] | relative kcat/Km [3]
CTCGTA | 3.1 ± 0.69 | 3.21 ± 0.68 | 4.83 ± 2
GGTAAC | 1.47 ± 0.022 | 1.618 ± 0.0045 | 2.64 ± 1.5
ATTGAA | 2.28 ± 0.51 | 2.44 ± 0.32 | 3.48 ± 1.1
CTCTAC | 4.76 ± 1.6 | 6.63 ± 1.3 | 8.97 ± 3.6
ACGAAA | 1.79 ± 0.39 | 1.66 ± 0.37 | 2.72 ± 1.1
ACAGAT | 0.729 ± 0.034 | 1.48 ± 0.42 | 1.88 ± 0.26
TTCTAG | 4.08 ± 2.6 | 4.58 ± 0.56 | 7.01 ± 3.1
TGTCAT | 3.5 ± 1.3 | 4.28 ± 1.1 | 6.84 ± 3.2
CTAGTA | 1.32 ± 0.52 | 0.841 ± 0.56 | 1.69 ± 0.87
TCGTCA | 2.78 ± 1.8 | 2.51 ± 0.12 | 3.63 ± 1.3
TACTGT | 0.799 ± 0.45 | 1.56 ± 1.4 | 1.19 ± 0.64
TTTTGA | 3.16 ± 0.88 | 4.56 ± 1.3 | 6.55 ± 2.4
TTACAC | 4.14 ± 1.9 | 4.92 ± 0.61 | 6.4 ± 2.5
ATTTAT | 3.82 ± 1.8 | 4.84 ± 0.46 | 7.02 ± 3
TATTAA | 4.01 ± 2.3 | 5.12 ± 0.072 | 6.96 ± 2.6
CTCATA | 3.84 ± 2.5 | 4.93 ± 0.27 | 6.23 ± 2.5
GTCTAT | 5.93 ± 2.3 | 6.62 ± 1.5 | 9.91 ± 4.4
ACCCAC | 3.6 ± 1.7 | 3.71 ± 0.7 | 5.48 ± 1.8
TCCCAC | 4.44 ± 1.1 | 5.53 ± 1.1 | 7.79 ± 3
TGCATC | 2.12 ± 1.2 | 1.5 ± 0.48 | 2.05 ± 0.7
GCCCAC | 3.04 ± 0.041 | 4.04 ± 1.6 | 5.93 ± 2.8
TATTGG | 0.568 ± 0.24 |  | 1.46 ± 0.98
TCCAGC | 4.58 ± 2.5 | 4.83 ± 0.15 | 6.09 ± 2
TCCTCA | 3.22 ± 0.45 | 4.2 ± 0.86 | 6.64 ± 2.4
TCCCTA | 3.22 ± 1.7 | 3.63 ± 0.34 | 4.34 ± 1.6
AGTAAT | 2.83 ± 0.62 | 3.38 ± 0.27 | 5.07 ± 2.3

Sequence | relative kcat/Km [1] | relative kcat/Km [2] | relative kcat/Km [3]
TTGCAG |  |  | 1.37 ± 0.19
ATCTCG | 2.52 ± 2 | 2.14 ± 0.37 | 3.55 ± 1.2
TTCCTT | 4.47 ± 1.3 | 5.24 ± 1.1 | 7.59 ± 3.1
AACTAC | 3.89 ± 1.7 | 4.66 ± 0.63 | 6.38 ± 2.5
ATCAAG |  | 1.96 ± 0.14 | 3.87 ± 0.91
CGTCAC | 4.5 ± 2.1 | 5.37 ± 0.7 | 6.77 ± 2
CTCCCC | 2.43 ± 0.053 | 3.34 ± 1 | 4.73 ± 2.2
ACTGTC | 1.77 ± 1.3 | 0.935 ± 0.31 | 1.12 ± 0.25
TAATTC | 2.12 ± 1.6 | 2.45 ± 0.42 | 3.22 ± 0.89
CTCGGA |  |  | 0.671 ± 0.41
AAGTAC | 3.18 ± 1.6 | 3.53 ± 0.57 | 4.86 ± 1.7
TCATCT | 2.18 ± 1.2 | 2.78 ± 0.36 | 4.09 ± 1
TGCAAC | 1.87 ± 0.58 | 1.45 ± 0.22 | 2.22 ± 0.84
TTCGAC | 5.66 ± 1.9 | 7.11 ± 1.7 | 10.2 ± 4.3
CTCCGC | 3.56 ± 0.068 | 4.98 ± 1.7 | 6.8 ± 2.7
TTCAGT |  | 2.35 ± 1.7 | 3.37 ± 2.9
CGAAGA | 1.79 ± 0.84 | 2.39 ± 1 | 3.52 ± 0.96
TCACAT | 3.6 ± 1.2 | 4.18 ± 0.55 | 6.08 ± 2.7
CCGATG |  |  | 1.14 ± 0.71
ATAGGT |  |  | 2.15 ± 1.4
GATTGA | 2.31 ± 0.22 | 3.98 ± 1.1 | 4.96 ± 2.3
TTTCAA | 2.81 ± 1.9 | 2.95 ± 0.37 | 4.9 ± 2.3
GTTCAA | 2.59 ± 1.7 | 3.08 ± 0.83 | 4.21 ± 1.5
GGCAAT | 1.76 ± 0.086 | 1.558 ± 0.015 | 3.04 ± 1.2
TACCAC | 3.48 ± 1.4 | 4.03 ± 1.6 | 6.63 ± 2.9
GCCGTA | 2.27 ± 0.21 | 2.93 ± 0.69 | 3.66 ± 1.4

Sequence | relative kcat/Km [1] | relative kcat/Km [2] | relative kcat/Km [3]
GACAAT | 3.33 ± 1.5 | 3.55 ± 1.1 | 5.83 ± 2.4
TGAACT | 1.41 ± 0.67 | 1.85 ± 0.71 | 2.58 ± 0.76
GCATGA | 1.91 ± 0.28 | 1.07 ± 0.63 | 2.21 ± 0.69
TATTCT | 3.27 ± 1.2 | 4.15 ± 0.4 | 5.78 ± 2.3
ACAGAG |  | 0.878 ± 0.38 | 1.94 ± 0.09
TTCTAC | 5.32 ± 1.5 | 7.7 ± 1.3 | 10.6 ± 4.4
TATTAC | 3.92 ± 1.1 | 5.68 ± 0.93 | 7.86 ± 3.4
ATCCAT | 3.89 ± 0.97 | 4.72 ± 1.4 | 7.14 ± 3.2
TTTTAC | 3.74 ± 1.1 | 4.76 ± 1.2 | 7.2 ± 3.2
ACCCCC | 2.28 ± 0.72 | 1.22 ± 0.62 | 3.15 ± 1.3
AAATAT | 1.72 ± 0.35 | 3.11 ± 0.79 | 4.74 ± 2.4
ATAAGA | 1.69 ± 0.23 | 2.23 ± 0.39 | 3.63 ± 1.3
ACCGGT |  |  | 1.78 ± 1.1
ATTTAA | 3.55 ± 1.8 | 4.39 ± 0.62 | 5.24 ± 1.9
TGACAA | 3.11 ± 2.1 | 3.72 ± 0.47 | 4.23 ± 1.4
TGATTC | 1.39 ± 0.61 | 2.97 ± 1.2 | 3.89 ± 1.8
GTCGCG | 2.3 ± 2.2 | 1.77 ± 0.36 | 3.47 ± 0.87
ACGTAT | 2.73 ± 1.2 | 3.73 ± 1.2 | 5 ± 1.8
CTCCGT |  | 1.79 ± 1.2 | 2.01 ± 1.7
TTCATG | 2 ± 2 | 2.08 ± 0.48 | 4.3 ± 1.5
GCGCAT | 1.99 ± 0.76 | 2.09 ± 1.1 | 3.07 ± 1.8
TCCAAC | 3.85 ± 2 | 4.11 ± 0.11 | 5.77 ± 1.9
TTATAC | 4.34 ± 1.3 | 5.2 ± 0.6 | 7.47 ± 2.9
TACACA | 3.05 ± 1.1 | 3.7 ± 0.067 | 5.53 ± 2.6
GATGGT |  |  | 2.1 ± 0.88
CCTAAA | 2.53 ± 1.5 | 2.31 ± 0.051 | 3.14 ± 0.82

Sequence | relative kcat/Km [1] | relative kcat/Km [2] | relative kcat/Km [3]
GACATT | 3.42 ± 0.26 | 4.33 ± 1.3 | 6.4 ± 3.1
GAAACG |  |  | 0.784 ± 0.096
TACTAG | 3.46 ± 2 | 3.248 ± 0.0033 | 5.53 ± 2
CACTTC | 2.93 ± 0.5 | 3.69 ± 0.85 | 5.44 ± 2.2
TACTGC | 3.83 ± 1.5 | 4.1 ± 0.86 | 5.96 ± 1.5
CGCGGA | 1.5 ± 1.2 | 1.39 ± 0.29 | 1.41 ± 0.58
TACCGA | 2.83 ± 0.7 | 4.89 ± 1.1 | 7.04 ± 2.7
GGCGAT | 1.24 ± 0.38 | 1.52 ± 0.5 | 2.32 ± 0.83
TTCCCT | 3.18 ± 0.59 | 4.37 ± 1.1 | 6.18 ± 2.6
TATACC | 1.83 ± 0.44 | 2.35 ± 0.29 | 2.84 ± 1.4
TGCTGT |  | 0.877 ± 0.71 | 1.11 ± 1.1
TTTCAC | 3.76 ± 1.6 | 4.95 ± 0.89 | 6.83 ± 2.6
CGCATG |  |  | 1.43 ± 0.34
AGAAAC | 3.18 ± 0.43 | 2.7 ± 0.75 | 3.84 ± 1.5
GACCAT | 3.62 ± 2.1 | 3.91 ± 0.13 | 5.96 ± 1.9
ATCTGG | 0.825 ± 0.53 |  | 1.46 ± 0.34
TATCAC | 4.08 ± 2.5 | 4.88 ± 0.12 | 7.11 ± 2.8
GAAGAA | 2.23 ± 0.43 | 2.71 ± 0.3 | 2.76 ± 0.48
GGCCGA | 1.949 ± 0.015 | 2.42 ± 0.35 | 3.95 ± 1.3
AACCAT | 2.62 ± 1.1 | 2.62 ± 0.3 | 4.77 ± 2
CCCGAT | 2.59 ± 0.49 | 2.76 ± 1.2 | 3.21 ± 0.9
TATTCC | 2.05 ± 0.31 | 2.87 ± 0.33 | 3.57 ± 1.4
TCCACT | 2.76 ± 1.1 | 3.06 ± 0.4 | 4.72 ± 1.1
GCTATG |  |  | 1.51 ± 0.12
GACTAG | 1.77 ± 1.4 | 2.58 ± 0.6 | 4.67 ± 1.3
CTTAGA | 3.03 ± 0.85 | 3.18 ± 0.44 | 4.79 ± 1.7

Sequence | relative kcat/Km [1] | relative kcat/Km [2] | relative kcat/Km [3]
CCCGCA | 3.38 ± 0.43 | 3.43 ± 1.2 | 4.58 ± 1.4
AGCCGC | 3.07 ± 1.3 | 2.5 ± 0.098 | 4.02 ± 1.1
TTGTAC | 3.78 ± 0.42 | 4.71 ± 1.3 | 7.05 ± 2.9
CATCCC | 2.17 ± 1.8 | 2.06 ± 1.1 | 1.96 ± 0.22
TCACGC | 2.24 ± 0.65 | 3 ± 0.93 | 4.05 ± 1.5
ACACCT | 2.6 ± 1.3 | 1.66 ± 0.33 | 2.53 ± 1.6
CCCCGC | 2.14 ± 1.4 | 2.8 ± 0.83 | 4.54 ± 1.6
CACGAT | 1.78 ± 0.53 | 2.22 ± 0.33 | 3.42 ± 1.1
TTAGAT | 1.88 ± 0.57 | 2.14 ± 0.17 | 2.8 ± 1.2
TCCGAA | 5.05 ± 1.9 | 6.23 ± 1.9 | 9.05 ± 3.9
CTAATT | 2.55 ± 1 | 1.92 ± 0.32 | 2.36 ± 0.52
CACAAG | 1.66 ± 0.94 | 1.78 ± 0.81 | 3.72 ± 0.99
TACGTA | 2.14 ± 0.53 | 2.47 ± 0.38 | 3.67 ± 1.2
TTCAAC | 4.99 ± 1.6 | 6.12 ± 0.93 | 8.94 ± 3.2
CTCTGC | 3.95 ± 0.21 | 5.74 ± 1.6 | 7.34 ± 3
CGTCGC | 2.49 ± 0.74 | 3.77 ± 0.95 | 4.81 ± 1.1
GTCAAC | 4.47 ± 1.7 | 5.05 ± 1.3 | 7.94 ± 3.1
GTCAGC | 4.18 ± 1.7 | 5.29 ± 0.92 | 7.22 ± 2.9
TGCTTT | 2.25 ± 0.41 | 2.232 ± 0.0079 | 3.45 ± 1.3
CTACAC | 2.87 ± 1.7 | 3 ± 0.59 | 4.74 ± 1.4
TCGGTG | 0.643 ± 0.43 |  | 0.367 ± 0.27
GTCTTC | 4.4 ± 1.6 | 5.61 ± 1.7 | 8.18 ± 3.4
CTTGTG |  |  | 0.748 ± 0.26
GGATCA | 0.973 ± 0.2 | 1.04 ± 0.42 | 1.53 ± 0.71
ATCCAC | 4.03 ± 1.7 | 4.47 ± 0.19 | 6.76 ± 2.2
GATCAC | 2.93 ± 0.77 | 4.27 ± 1.3 | 5.26 ± 2.1
